ssDAF-12 act = activates DAF-12 receptor from parasite S. stercoralis. HEK293 ssDAF-12/GRIP1 lit1-tk-luc reporter, luminescence; % of 3 µM dafachronic acid response. activation, % at 6.8 µM. 370,000 tested, 1% active. AID 652126;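 active = activation above the mean over all tested compounds plus 3 SD, cut at about 0.9% in these data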;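 note: 0% = DMSO-only wells and 100% = 3 µM delta7-dafachronic acid wells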
DAX1 inh-1 = inhibitors of human orphan nuclear receptor DAX1 (NR0B1); HEK293 Gal4-DAX1 luciferase reporter, luminescence; P51843; inhibition, % at 6.75 µM; AID 504766; 340,000 tested, 0.99% active;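 active = inhibition above the mean over all tested compounds plus 3 SD, cut at about 4.2% in these data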;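 note: 0% = DAX1-transfected cells with DMSO and 100% = empty-vector control cells with DMSO; inhibition shows as a rise in luminescence from relieved DAX1 repression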
Target sequence (P51843 207-470 limits assumed): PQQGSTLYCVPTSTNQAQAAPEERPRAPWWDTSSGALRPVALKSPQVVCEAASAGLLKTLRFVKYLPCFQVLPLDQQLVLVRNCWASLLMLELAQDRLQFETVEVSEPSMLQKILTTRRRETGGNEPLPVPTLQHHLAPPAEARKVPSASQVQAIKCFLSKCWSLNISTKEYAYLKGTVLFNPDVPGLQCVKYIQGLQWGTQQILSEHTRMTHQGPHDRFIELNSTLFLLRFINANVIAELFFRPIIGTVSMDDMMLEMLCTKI
DAX1 inh-2 = blocks DAX1 repression of SF-1 activated StAR promoter; HEK293T StAR-luciferase reporter, SF-1/DAX-1 repression relief; inhibition, % at 6.8 µM; 370,000 tested, 1.1% active;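 active = inhibition above the mean over all tested compounds plus 3 SD, cut at about 3.6% in these data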;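 note: 0% = DAX-1 cells with DMSO and 100% = cells lacking DAX-1 with DMSO; higher inhibition means more luminescence from relief of DAX-1 repression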
AHR act = activators of human aryl hydrocarbon receptor; P35869; AHR-responsive luciferase reporter cells, luminescence; activation, % at 5 µM; 320,000 tested, 2.5% active; in the data active = activation above about 47%;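 note: 0% = vehicle wells and 100% = reference agonist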
hgDAF-12 ag = hgDAF-12 agonism, primary luciferase screen | HEK293 GAL4-hgDAF12 UAS-luciferase reporter, agonist luminescence; normalized to butyrate control | activation, % at 6.8 µM | 370,000 tested, 1.8% active;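 active = activation above a cutoff set at the mean of all screened compounds plus 3 SD, cut at about 10% in these data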;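 note: 0% = DMSO wells and 100% = sodium butyrate wells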
hcDAF-12 act = H. contortus DAF-12 activation, primary screen. HEK293 hcDAF-12 lit1-tk-luc reporter, luminescence; 0% DMSO, 100% Δ7-dafachronic acid. activation, % at 6.8 µM. 370,000 tested, 1.4% active. AID 652067;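 active = activation above the mean of all tested compounds plus 3 SD, cut at about 5.5% in these data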;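 note: 100% = response to 3 µM Δ7-dafachronic acid high control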
AHR act cf = confirmation of human aryl hydrocarbon receptor activators; shares compounds with AHR act; human cells, AHR-responsive luciferase reporter, luminescence; activation, % at 9 µM; 2,300 tested, 87% active; AID 2845; in the data active = activation above about 49%;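 note: HepG2 hepatoma cells carrying a DRE-driven firefly luciferase reporter; 0% = vehicle wells and 100% = reference agonist wells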
PXR counter = PXR activation, counter-screen for AHR activators | shares compounds with AHR act | cell-based PXR reporter, luciferase luminescence | activation, % at 11.6 µM | 2,300 tested, 88% active | AID 434939; in the data active = activation above about 11%;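 note: human hepatoma DPX-2 cells expressing full-length human PXR; 0% = DMSO and 100% = reference agonist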
* = called active by the depositor; . = not tested or not shown. Rows were chosen to be rich in hits. Some 5.7% of all compounds tested hit in one or more screens of this group.

SMILES | ssDAF-12 act | DAX1 inh-1 | DAX1 inh-2 | AHR act | hgDAF-12 ag | hcDAF-12 act | AHR act cf | PXR counter
Cc1ccc(-c2nc3cccnc3s2)cc1NS(=O)(=O)c1ccc2c(c1)CCCC2 | 0 | 1 | 2 | 93* | 0 | 4 | 56* | 154*
Cc1ccc2occ(/C=N/NC(=O)c3ccc(Cl)cc3)c(=O)c2c1 | -1 | 0 | 0 | 2 | 4 | -1 | . | .
N#Cc1nc(-c2ccc(F)cc2)oc1NCCCn1ccnc1 | . | . | . | 106* | . | . | 97* | 30*
Cc1ccc2nc(SCc3nc4c(cnn4-c4ccccc4)c(=O)[nH]3)[nH]c2c1 | -1 | 1 | 0 | 121* | 0 | -1 | 29 | 37*
Cc1cc(C)nc(NC(=S)NC(=O)c2ccccc2F)n1 | -1 | . | 0 | 28 | 1 | 1 | . | .
Cc1cccc(-c2nc(C#N)c(NC3CCCCC3)o2)c1 | 0 | 1 | 2 | 145* | 8 | 2 | 7 | 86*
O=CN/N=C/c1c(O)ccc2ccccc12 | -1 | -1 | -1 | 11 | 1 | -2 | . | .
COc1ccc(S(=O)(=O)N2CCCCC2)cc1NC(=O)c1ccc(OC)c(OC)c1 | -1 | 0 | 0 | . | -1 | -2 | . | .
CCn1ccnc1[C@@H]1C[C@H]2CN(c3ccccc3OC)C(=O)[C@]23CCCN13 | 0 | -1 | 0 | 3 | -2 | 0 | . | .
Cc1ccc2cc(NC(=O)c3ccccc3)ccc2n1 | 0 | 2 | 4 | 0 | 10 | 5 | . | .
Brc1ccc(Nc2nc3ccccc3n3nnnc23)cc1 | . | . | . | 94* | . | . | 108* | 75*
O=C1C(Cl)=C(NCC2CCCO2)C(=O)N1CCc1ccccc1 (stereo not drawn) | 0 | 2 | 2 | 92* | 7 | 0 | 91* | 65*
CCN1C(=O)CC(NCc2ccc(S(N)(=O)=O)cc2)C1=O (stereo not drawn) | -2 | 0 | 1 | 4 | 1 | -1 | . | .
Cc1c(C(=O)N/N=C/C(C)C)[nH]c2c([N+](=O)[O-])cccc12 | -2 | 1 | 0 | 86* | 0 | 3 | 39 | 10*
Cc1nn(Cc2ccc(F)cc2)c2sc(C(=O)Nc3nccs3)cc12 | -2 | -3 | -1 | 96* | -2 | 1 | 109* | 38*
CCc1nnc(NS(=O)(=O)c2ccc(NC(=S)NC(=O)/C=C/c3ccc(C(C)C)cc3)cc2)s1 | . | 0 | . | -1 | . | . | . | .
O=C1CSC(c2ccc(F)cc2)N1c1nc2ccccc2s1 (stereo not drawn) | -2 | 0 | 0 | 149* | 1 | -1 | 98* | 63*
CSCC[C@H](NC(=O)c1cccc(S(=O)(=O)N2CCN(C)CC2)c1)c1nc2ccccc2[nH]1 | -1 | -1 | -1 | 1 | -2 | 0 | . | .
COc1ccc([N+](=O)[O-])cc1N/C(=N/S(=O)(=O)c1ccccc1)c1ccccc1 | 0 | 0 | 0 | 113* | 1 | 2 | 84* | 133*
COc1cc(/C=C(/C#N)c2nc3ccccc3[nH]2)ccc1OCC(=O)Nc1ccccc1C | -1 | 1 | 1 | 7 | 2 | 2 | . | .
CCc1nc2ccc(C(=O)Nc3cc(-c4ccccc4)ccc3OC)cn2c1N(CCN(C)C)CC1CC1 | -2 | . | 1 | . | -6 | -3 | . | .
Clc1ccc(-c2cc3ccccc3[nH]2)cc1 | 0 | 0 | 2 | 91* | 7 | 4 | 43 | 8
COc1cc2[nH]c(-c3ccc(C)cc3)cc(=O)c2cc1OC | -1 | 1 | 1 | 134* | 2 | -1 | 78* | 13*
COc1cc(C)nc(Nc2nc(C)c(C(C)=O)s2)n1 | -1 | 0 | 0 | 108* | 3 | 2 | 38 | 11*
c1ccc(-c2ccc(-c3csnn3)cc2)cc1 | 0 | 2 | 1 | 86* | 3 | 0 | 96* | 17*
